± gives the standard deviation of the averaged measurements. Over roughly 33,000 sequences, “E-score (rank enrichment, -0.5 to 0.5)” has its median near -0.0028; the highest 2% begin near 0.23. Shown is part of a subset that was picked to be rich in the highest values.
Each sequence was assayed on 2Sb-muMax20 (muMax20 with two 1,3-bis(methyl)benzene Cys staples, A13C/A17C and Q88C/A92C, C-terminal Lys) (assay: PBM 8-mer E-score (E-score (rank enrichment, -0.5 to 0.5)); higher = stronger preferential binding).
Experimental: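 Protein binding microarray (universal PBM chip covering all 10-mers in fixed probe flanks) with chemically synthesized human Max(13-93) bHLH-LZ analogs (not full-length Max) bearing noncanonical residues (hArg, Tha, Aib, Nle at 65) and aromatic Cys staples. Read-out per 8-mer (and its reverse complement): E-score (rank-based enrichment, -0.5 to 0.5) and Z-score of median probe intensity.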
With GGCACACA the “PBM 8-mer E-score” value was -0.16 ± 0.044. AACATACA was tested, and the “PBM 8-mer E-score” value was 0.153 ± 0.061. In the case of AAAAGCTA, the “PBM 8-mer E-score” value is reported as 0.236 ± 0.025. GGAAAGCC was tested, and the “PBM 8-mer E-score” value was -0.00378 ± 0.093. In the case of ACTGGGTG, the “PBM 8-mer E-score” value is reported as 0.00505 ± 0.024. With GTCTAGTA the “PBM 8-mer E-score” value was 0.247 ± 0.051. For ACATATGC, the “PBM 8-mer E-score” value was 0.0308 ± 0.041. With ATAACACG the “PBM 8-mer E-score” value was 0.137 ± 0.063. In the case of ACGTGATA, the “PBM 8-mer E-score” value is reported as 0.244 ± 0.05. With ATGGGGGG the “PBM 8-mer E-score” value was -0.078 ± 0.064. CGTTTAGC was tested, and the “PBM 8-mer E-score” value was 0.00586 ± 0.16. In the case of GTGTAGTA, the “PBM 8-mer E-score” value is reported as 0.125 ± 0.052. With AATGCTAT the “PBM 8-mer E-score” value was 0.0731 ± 0.033. With CCAATTAA the “PBM 8-mer E-score” value was 0.159 ± 0.045. With GGCTCGGA the “PBM 8-mer E-score” value was -0.242 ± 0.019. With TAATATTA the “PBM 8-mer E-score” value was 0.35 ± 0.0053. With ATTGGGTA the “PBM 8-mer E-score” value was 0.161 ± 0.015. For ATAGTAAT, the “PBM 8-mer E-score” value was 0.0828 ± 0.014. In the case of GATTACCC, the “PBM 8-mer E-score” value is reported as 0.093 ± 0.041. In the case of GGAGTAGA, the “PBM 8-mer E-score” value is reported as 0.139 ± 0.0065. CTGGTACA was tested, and the “PBM 8-mer E-score” value was 0.0235 ± 0.024. In the case of GCACGTCC, the “PBM 8-mer E-score” value is reported as -0.139 ± 0.095. With ATGCGAGC the “PBM 8-mer E-score” value was 0.00876 ± 0.045. AGCCCCAA was tested, and the “PBM 8-mer E-score” value was 0.2458 ± 0.001. In the case of CGCAGACG, the “PBM 8-mer E-score” value is reported as -0.0875 ± 0.1. With CAGGGGCA the “PBM 8-mer E-score” value was 0.0503 ± 0.027. With ACGAGGGG the “PBM 8-mer E-score” value was 0.0607 ± 0.017. GGACTCAA was tested, and the “PBM 8-mer E-score” value was -0.0969 ± 0.07. With TAACGTGA the “PBM 8-mer E-score” value was -0.0146 ± 0.035. For AATTTGGG, the “PBM 8-mer E-score” value was 0.29 ± 0.015. In the case of AACGAGTG, the “PBM 8-mer E-score” value is reported as -0.131 ± 0.02. CATACAAC was tested, and the “PBM 8-mer E-score” value was 0.254 ± 0.0055. In the case of CACAACAA, the “PBM 8-mer E-score” value is reported as 0.212 ± 0.0096. In the case of ATCTGTCG, the “PBM 8-mer E-score” value is reported as 0.089 ± 0.014. In the case of AGAGTACT, the “PBM 8-mer E-score” value is reported as 0.0199 ± 0.063. In the case of AAAGCGCA, the “PBM 8-mer E-score” value is reported as 0.0962 ± 0.09. With ACTATATC the “PBM 8-mer E-score” value was 0.271 ± 0.019. AACCCCTA was tested, and the “PBM 8-mer E-score” value was 0.176 ± 0.0048. GCATGTGA was tested, and the “PBM 8-mer E-score” value was 0.159 ± 0.02. In the case of GCACAACC, the “PBM 8-mer E-score” value is reported as -0.2359 ± 0.0019. In the case of CCTCTAAC, the “PBM 8-mer E-score” value is reported as -0.122 ± 0.012. In the case of CATTGGAC, the “PBM 8-mer E-score” value is reported as -0.164 ± 0.097. ACAACCAG was tested, and the “PBM 8-mer E-score” value was 0.144 ± 0.037. TGGGGAAA was tested, and the “PBM 8-mer E-score” value was 0.314 ± 0.049. In the case of ACCGGGTA, the “PBM 8-mer E-score” value is reported as -0.1338 ± 0.00064. For ACCCCAAA, the “PBM 8-mer E-score” value was 0.2008 ± 0.0017. CGGTAGCA was tested, and the “PBM 8-mer E-score” value was 0.0259 ± 0.0084. CCGACGGC was tested, and the “PBM 8-mer E-score” value was -0.2 ± 0.038. ATGCGGGC was tested, and the “PBM 8-mer E-score” value was -0.00019 ± 0.029. With AATACGTG the “PBM 8-mer E-score” value was 0.0524 ± 0.012. In the case of AGGCAGGC, the “PBM 8-mer E-score” value is reported as -0.109 ± 0.057. With ACTAGCCT the “PBM 8-mer E-score” value was 0.134 ± 0.035. With ACCCACGC the “PBM 8-mer E-score” value was 0.0613 ± 0.043. GAAAGCTA was tested, and the “PBM 8-mer E-score” value was 0.0215 ± 0.023. For ACTGTTCT, the “PBM 8-mer E-score” value was 0.114 ± 0.014. GGCATCAC was tested, and the “PBM 8-mer E-score” value was 0.0631 ± 0.11. CTTAATAC was tested, and the “PBM 8-mer E-score” value was 0.244 ± 0.042. In the case of AAAATGCC, the “PBM 8-mer E-score” value is reported as 0.00067 ± 0.042. In the case of ACATTTTA, the “PBM 8-mer E-score” value is reported as 0.242 ± 0.054. For AATTTATC, the “PBM 8-mer E-score” value was 0.18 ± 0.013. With CGCCGCCC the “PBM 8-mer E-score” value was -0.0329 ± 0.11. With CTAACAAA the “PBM 8-mer E-score” value was 0.144 ± 0.04. With ACACGAGT the “PBM 8-mer E-score” value was 0.248 ± 0.044. For CAGCGCGA, the “PBM 8-mer E-score” value was -0.0207 ± 0.052. For CAGTATTA, the “PBM 8-mer E-score” value was 0.28 ± 0.02. ACTCGTAA was tested, and the “PBM 8-mer E-score” value was 0.213 ± 0.042. GCTCTGCA was tested, and the “PBM 8-mer E-score” value was -0.0815 ± 0.037. For CTCGCCAG, the “PBM 8-mer E-score” value was -0.193 ± 0.077. For AATTGATG, the “PBM 8-mer E-score” value was 0.196 ± 0.013. AGTGGGCC was tested, and the “PBM 8-mer E-score” value was -0.212 ± 0.019. For CGTTAACC, the “PBM 8-mer E-score” value was 0.0325 ± 0.077. AACAAACC was tested, and the “PBM 8-mer E-score” value was 0.0286 ± 0.068. With ATACTGCG the “PBM 8-mer E-score” value was 0.0194 ± 0.043. CGGACTCA was tested, and the “PBM 8-mer E-score” value was -0.147 ± 0.028. With ACAATACA the “PBM 8-mer E-score” value was 0.0315 ± 0.045. In the case of ATTTGTTA, the “PBM 8-mer E-score” value is reported as 0.187 ± 0.0095. TGCACTAA was tested, and the “PBM 8-mer E-score” value was 0.102 ± 0.019. CCCCTTGA was tested, and the “PBM 8-mer E-score” value was 0.27 ± 0.0079. For TGCGCGAA, the “PBM 8-mer E-score” value was 0.146 ± 0.011. With GGGGTTGA the “PBM 8-mer E-score” value was 0.138 ± 0.03. With AATTTCGT the “PBM 8-mer E-score” value was 0.0796 ± 0.033. ATATCCTC was tested, and the “PBM 8-mer E-score” value was 0.262 ± 0.054. With CCGCATAA the “PBM 8-mer E-score” value was 0.184 ± 0.0044. CTTTCTCC was tested, and the “PBM 8-mer E-score” value was 0.00231 ± 0.006. In the case of GCATAGTA, the “PBM 8-mer E-score” value is reported as 0.234 ± 0.05. For AAACACGA, the “PBM 8-mer E-score” value was 0.14 ± 0.053.

— the supplement of paper PMC12636033
